PLK1 PBD inh – PLK1 (human) polo-box domain binding inhibition; 2.8% of 360,000 active; Potency, µM, most hits filed as inhibitors; Plk1 PBD binding of FITC phosphopeptide, fluorescence polarization; P53350; AID 720504; further: series mostly up to about 57 µM; nearly all actives have a fitted effect of over 65% in size
Target sequence (P53350 whole entry, looked up, the tested form may be a part): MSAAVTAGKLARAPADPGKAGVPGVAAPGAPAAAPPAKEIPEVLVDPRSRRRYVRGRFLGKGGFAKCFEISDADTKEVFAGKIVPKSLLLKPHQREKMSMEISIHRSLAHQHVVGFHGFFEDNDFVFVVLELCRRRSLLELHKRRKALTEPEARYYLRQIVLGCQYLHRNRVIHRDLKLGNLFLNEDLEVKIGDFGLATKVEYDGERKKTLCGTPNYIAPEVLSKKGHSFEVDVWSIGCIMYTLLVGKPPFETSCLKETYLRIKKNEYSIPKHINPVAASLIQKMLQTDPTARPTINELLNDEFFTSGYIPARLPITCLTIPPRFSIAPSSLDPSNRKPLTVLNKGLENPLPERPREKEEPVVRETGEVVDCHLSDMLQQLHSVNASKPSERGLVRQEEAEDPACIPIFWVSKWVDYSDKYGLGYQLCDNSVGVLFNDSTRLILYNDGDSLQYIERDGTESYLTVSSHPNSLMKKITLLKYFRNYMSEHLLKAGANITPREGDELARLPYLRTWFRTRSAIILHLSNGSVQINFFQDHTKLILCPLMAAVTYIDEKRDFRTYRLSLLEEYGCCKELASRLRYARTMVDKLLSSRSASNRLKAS
BRCA1 expr act – BRCA1 expression activation; Potency, µM (titrated, usually from 46.1 µM), actives largely listed as activators; MCF7-BRCA1-FFLuc reporter, luminescence, 48 h; response scale: scaled: vehicle 0%, 10 µM genistein 100%; 1.1% of 380,000 active; further: nearly all actives have a fitted effect of over 80% in size
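Reporter cells (MCF7, BRCA1 promoter-firefly luciferase) received library compounds across a concentration series for 48 h. End-point luminescence was measured and concentration-effect curves derived after normalization.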
VDR inh – inhibitors of human vitamin D receptor | 0.93% of 400,000 active | Potency, µM, hits mostly inhibitors | P11473 | VDR-SRC2-3 peptide fluorescence polarization, 2 h
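The screen uses fluorescence polarization to detect compounds that interfere with recruitment of the SRC2-3 coactivator peptide to VDR; plates are read after 2 h at room temperature.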
Tb PFK inh – blocks T. brucei phosphofructokinase; O15648; T. brucei PFK, ADP-Glo luminescence; Potency, µM (top dose mostly 57.5 µM), usual class: inhibitors; 0.17% of 330,000 active; AID 485367; further: nearly all actives have a fitted effect of over 60% in size
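PFK 1.25 nM, F6P 0.5 mM, ATP 0.1 mM, 0.1 M TEA pH 8.0, 5 mM MgCl2, 0.01% Tween20, 0.1% BSA; 45 min RT. ADP-Glo readout. qHTS titration up to 57 uM; curves fitted, compounds curve-classed.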
USP1-UAF1 confirm – validation of human USP1/UAF1 inhibitors | shares compounds with VDR inh | Ub-Rhodamine cleavage, fluorescence kinetic read | Potency, µM (titrated, usually from 56.8 µM), hits mostly inhibitors | 50% of 50 active
VDR inh confirm – confirmation of human vitamin D receptor inhibitors; shares compounds with VDR inh; VDR-coactivator inhibition assay, qHTS confirmation; Potency, µM, most hits filed as inhibitors; 89% of 840 active; AID 602199
VDR FP fluor – blocks human VDR-coactivator binding in fluorescein assay; shares compounds with VDR inh; VDR-coactivator binding, fluorescein fluorescence polarization; Potency, µM (titrated, usually from 57.1 µM), most hits filed as inhibitors; 48% of 840 active; AID 602200
VDR bla reporter – VDR (human) inhibition, cell-based beta-lactamase validation. shares compounds with VDR inh. VDR beta-lactamase reporter cells, FRET ratio; cells co-treated with VDR agonist LG190178. Potency, µM (top dose mostly 46.1 µM), most hits filed as inhibitors. 23% of 840 active
VDR cytotox – cell toxicity, VDR inhibitor hit counter-screen. 18% of 840 active. cytotoxicity counter-screen, cell viability, qHTS. Potency, µM (top dose mostly 48.3 µM), most hits filed as cytotoxic. shares compounds with VDR inh. AID 602204; further: nearly all actives have a fitted effect of over 75% in size
Hits are given with their value; - = inactive; ? = inconclusive; . = no result shown. Compounds with a hit are over-represented: about 3.9% of the library has one in this group of screens. The call rests on the fitted dose curve; in most records, active means well fitted curve in the direction sought with a large enough effect; inconclusive means small, poorly fitted or top-dose-only effect, or another doubt; inactive means no such curve, though single readings can be large; an effect the other way counts as inactive or inconclusive.

SMILES	PLK1 PBD inh	BRCA1 expr act	VDR inh	Tb PFK inh	VDR inh confirm	VDR FP fluor	VDR bla reporter	VDR cytotox	others
CCOC(=O)CS(=O)(=O)c1ccccc1	-	-	-	-	.	.	.	.
CCN1CCN(C(c2ccc(C(F)(F)F)cc2)c2ccc3cccnc3c2O)CC1 (centres undefined)	3.8µM	-	25µM	?	?	10µM	-	-
Cc1ccccc1OCc1nc2ccc(S(=O)(=O)N3CCOCC3)cc2[nH]1	9.5µM	-	40µM	-	21	?	-	-
Cc1nc2ccc(NC(=O)c3ccc4ccccc4n3)cc2s1	-	-	-	-	.	.	.	.
Cc1nc(NC(=O)c2ccc(Cl)cc2)sc1Cc1ccc2c(c1)OCO2	?	-	79µM	-	?	?	-	?
O=C(O)c1cc(Nc2cc(Cl)c3nonc3c2[N+](=O)[O-])ccc1O	4.74µM	-	3.55µM	-	2.67	?	-	-
Cc1ccc(C(=O)c2no[n+]([O-])c2C(=O)c2ccc(C)cc2)cc1	?	-	?	-	10	18µM	6.5µM	13µM
CN(c1ccccc1)S(=O)(=O)c1ccc(NC(=O)c2nc(S(C)(=O)=O)ncc2Cl)cc1	16.8µM	-	20µM	-	3.77	3.55µM	3.66µM	8.2µM
O=C1/C(=C/c2ccncc2)CCC/C1=C\c1ccncc1	21µM	-	7.1µM	-	5.3	3.5µM	3.3µM	21µM
CCS(=O)(=O)c1ncc(Cl)c(C(=O)Nc2ccc(S(=O)(=O)N3CCC(C)CC3)cc2)n1	?	-	14.1µM	-	5.32	3.55µM	8.2µM	3.66µM
COc1ccccc1C(=O)Nc1ccc(OCc2cc(=O)n3ccsc3n2)cc1	.	-	-	.	.	.	.	.
O=C1Nc2ccccc2/C1=C\C(=O)c1ccccc1	19µM	-	?	-	8.9	3.5µM	?	?
O=C(NCCc1c[nH]c2ccccc12)OC1CC2CC1[C@H]1CCCCN1C2=O (some centres undefined)	-	-	.	.	.	.	.	.
CC(C)(C)c1nc(Sc2ncccc2[N+](=O)[O-])n[nH]1	-	-	-	-	.	.	.	.
Cc1cccc(NC(=O)C2CCN(S(=O)(=O)c3cccc4nsnc34)CC2)c1C	.	-	-	.	.	.	.	.
COc1cccc(Nc2ncc3nc(-c4ccccc4)c(=O)n(C)c3n2)c1	.	.	-	.	.	.	.	.
O=S(=O)(/N=C(/Sc1ccccc1)c1ccccc1)c1ccccc1	1.9µM	-	79µM	-	8.4	?	-	-
Cc1nc2ccccc2n1C(C)c1nc2ccccc2n1CC(=O)c1ccc(OC(F)(F)F)cc1 (centres undefined)	-	.	.	.	.	.	.	.
COc1ccc(C(=O)Nc2ccc(/C(C)=N/NC(=O)c3ccncc3)cc2)cc1	.	.	.	-	.	.	.	.
COc1ccc(C2/C=C\CC(NS(=O)(=O)c3ccc(C)cc3)CC(=O)N2Cc2ccccc2F)cc1 (centres undefined)	-	-	-	-	.	.	.	.
C=CC(C)(C)c1[nH]c2ccccc2c1C1=C(O)C(=O)C(c2c[nH]c3c(CC=C(C)C)cccc23)=C(O)C1=O	.	.	18µM	.	.	.	.	.	USP1-UAF1 confirm=?
CC(C)CN1C(=O)/C(=C(/C#N)C(=O)NC2CCCCC2)c2ccccc21	?	-	?	-	2.8	2.8µM	-	-
c1ccc(Cc2nn3c(COc4ccccc4)nnc3s2)cc1	4.23µM	-	79.4µM	?	23.8	?	-	-
CCCCN(C(=O)CC1CCCCC1)c1c(N)n(CCCC)c(=O)[nH]c1=O	-	-	.	.	.	.	.	.
CC1(c2nc3ccccc3[nH]2)CCC(=O)N1Cc1cccs1 (centres undefined)	-	-	.	.	.	.	.	.
Cc1cccc(N2CCN(C(=O)CN3C(=O)COc4ccc(S(=O)(=O)N5CCCC5)cc43)CC2)c1C	.	-	-	.	.	.	.	.
COC(=O)[C@@H]1[C@@H](C#N)C2(c3ccccc3-c3ccccc32)N(c2ccc(Cl)cc2)N1C#N	?	-	25.1µM	-	23.8	?	?	?
Cn1c(/C(C#N)=C/c2ccc(C(F)(F)F)cc2)nc2ccccc21	.	.	28µM	.	14	8.9µM	18µM	?
CCCCCn1c(=O)[nH]c2cc(C(=O)Nc3cc(OC)cc(OC)c3)ccc2c1=O	.	-	-	.	.	.	.	.

Source: PubChem BioAssay
